Test system: VDR:RXRa (NR concentration 270 nM, RXRa partner concentration 90 nM)
Assay: PBM binding z-score (relative to random genomic background probes); higher = stronger binding; sequences stand for … in GC…GCGATTGACAGCGTAGAATGAAGG
Description: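 Protein-binding microarray (Agilent 4x180K custom design, double-stranded 60-nt probes: 5' GC cap, 34-nt variable region, 24-nt constant primer region; full probe sequence given). Purified or IVT nuclear receptor:RXRα heterodimers (3:1 NR:RXRα, mostly 270:90 nM) or homodimers were incubated for 1 h in PBS with 2% milk and no ligand, then detected with Alexa488 antibodies. Fluorescence from o1-orientation probes (~5 replicates averaged) was converted to z-scores against 500 random hg19 background probes. Variable regions are seed direct-repeat (DR0–DR5) sites, all their single-nucleotide variants and half-site ablations.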

Sequence | PBM binding z-score
CGAACTAGGTCAGAACAGGACACTGAAGGATGAT | 1.14
ATCTCTGGGTAACAAGTTCAGTGAAAGAGAGGAC | 2.8
AATACAGGGTCAATAGGCCAGAGTAGGTACGAAT | 3.64
CCTACTGGGCCAAGGTAATTGATCAGTCAAAGCA | -0.552
CAAACTAGGTCACCAGAAGGTCAAAGTCCGCATG | 5.66
CCTGCTAGGACATGGTCAGCTAATCTACAGTATG | -0.684
CCAGACAGGTGAGAAGGTAACTCCGCCTCGATTA | -0.335
TCATCTAGGTAAAAGGTGAAAGTCGGTGTGGTAA | 1.5
TCTAGGTGGTCAAAGGTCACACACTCGAAATGCG | 5.38
TGGAGTAGGTTACCAATGGGGCATTCAGCTTTCT | 0.293
GGAACGAGGGCATTCGAGTTGCTAGCATGGCGAT | 2.71
GCGACTGGGGCATCAGCAGGGTACCATAACTTAA | -0.459
ATCTCTAGGTAAAAGTTCAGTGACTCCCGAGGAT | 1.71
CCTACTGGGCCAAAAAGGTCATTAATGCCGATAA | 4.53
CGTCCAAGGTCAAAGCTAGGTCAGTGAAAGCATT | 5.25
TCGAGTAGGTTCGTCGGGGCATTCAGCCAACATA | 1.79
CCTAGCAGGCCAATCTGGGTCAGTCAAGGCTTGA | -0.258
CGTCAAATTTCAACTAAGGTAACGTAAAGCACGC | 0.709
CCGACTGGGGCATCAGGTTACCATAAGCCAGCCC | -0.451
GCTGGTAGATCAAGGTTAAGAAAGACTAAGCTAA | 0.201

Sequence | PBM binding z-score
TCTATTAGTTGATTAGAGCAACCGAAACAGCGGA | 0.404
TTTTGTAGATCAAGCAGGTTAAGAAAGCCTGAGT | 0.649
TCATATAGGTAAAGGTCAAAGTCGAACGATATGA | 4.77
CCAGACAGGCGAGAAGGTAACTCAGCCTCGATTA | -0.665
AGAATGAGGTTATTAAGATCAGGGAATTGCGGTC | 2.62
CCTACCGGGCCATTCAGAGGTCATTGATCATATG | 4.24
CATCCAAGGTCATAGGAGGTCAGTGAAGACAGAT | 6.74
CCTGCTAGGTCATGGTCATCTAATCTACAGTATG | 1.89
TCTGTTAGTTGATTAGGGCAACCGAAACAGCGGA | 0.452
CCTAGTTGGTCAGGAGGTGACACACCGGATATGA | 0.277
TCTTGTAGATCAACAGGAGGTTAAGAATGATCGA | 0.56
ATCTCTAGGTAACCAAGTGCAGTGAATGCCGAAC | 1.3
CGTGAAAGTTCAAGGTAACGTAACAGAAAGCAGC | 3.81
CCCAGTTGGTCAAGGTCACACACGCTATAGGTAC | 4.58
AGGATGAGGTTATTAAGATCAGGGAATTGCGGTC | 2.66
TTGAGTAGGTTACCAATGGGGCATTCAGCTTTCT | 0.365
TCTGCTAGGTCAACGATGGTCCGCTAATCTGCTA | 1.14
TCTGCTAGGTCAGTTGGTCAGATAACGAGCTGCC | 0.238
GCTTCTAGGTCAGGTTGGTCAGCTAACGGGTACG | 0.953
CAAACTCGGTCAAGGTCAAAGTCGGTTTGTGCCA | 4.95

— the supplement of paper PMC6555819
